DT40 TDP1 no CPT: qHTS for Inhibitors of human tyrosyl-DNA phosphodiesterase 1 (TDP1): qHTS in cells in absence of CPT; DT40 Tdp1-/- hTDP1 cells, no CPT, ATP luminescence, 48 h; Potency, µM (top dose mostly 46.2 µM), for the others: at the top dose activity change, negative = growth inhibition, usual class: inhibitors; 420,000 compounds, 15% hits; AID 686978, 2013; further: nearly all actives have a fitted effect of over 55% in size
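Chicken DT40 Tdp1-/- cells stably complemented with human TDP1 were seeded at 400 cells/well with DMSO in place of 20 nM camptothecin. After compound pinning, cells grew at least 48 hr at 37 °C; viability read by CellTiter-Glo luminescence.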
TDP1 block: qHTS Assay for Inhibitors of Tyrosyl-DNA Phosphodiesterase (TDP1); Potency, µM (highest dose often 130 µM), inactives show top-dose activity change, negative = inhibition, hits mostly inhibitors; Tyrosyl-DNA phosphodiesterase 1 (Homo sapiens), Q9NUW8; recombinant TDP1, AlphaScreen DNA substrate cleavage; 350,000 compounds, 0.28% hits; further: nearly all actives have a fitted effect of over 40% in size
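Steps: enzyme plus compound, 15 min RT; add biotin/phosphotyrosine-FITC oligonucleotide (15 nM final), react 5 min; add donor/acceptor beads (10 ug/ml final), 10 min; read AlphaScreen. Tdp1 at 1 nM final.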
RORgamma inh: qHTS for inhibitors of ROR gamma transcriptional activity | AID 2551, 2010 | Potency, µM (titrated, usually from 53.6 µM), for inactives: at the highest dose activity change, negative = inhibition, actives largely listed as inhibitors | Drosophila S2 Gal4-RORgamma UAS-luciferase reporter, 20 h | Nuclear receptor ROR-gamma (Mus musculus), P51450 | 310,000 compounds, 5.4% hits; further: nearly all actives have a fitted effect of over 60% in size
Target sequence (P51450 whole entry, looked up, the tested form may be a part): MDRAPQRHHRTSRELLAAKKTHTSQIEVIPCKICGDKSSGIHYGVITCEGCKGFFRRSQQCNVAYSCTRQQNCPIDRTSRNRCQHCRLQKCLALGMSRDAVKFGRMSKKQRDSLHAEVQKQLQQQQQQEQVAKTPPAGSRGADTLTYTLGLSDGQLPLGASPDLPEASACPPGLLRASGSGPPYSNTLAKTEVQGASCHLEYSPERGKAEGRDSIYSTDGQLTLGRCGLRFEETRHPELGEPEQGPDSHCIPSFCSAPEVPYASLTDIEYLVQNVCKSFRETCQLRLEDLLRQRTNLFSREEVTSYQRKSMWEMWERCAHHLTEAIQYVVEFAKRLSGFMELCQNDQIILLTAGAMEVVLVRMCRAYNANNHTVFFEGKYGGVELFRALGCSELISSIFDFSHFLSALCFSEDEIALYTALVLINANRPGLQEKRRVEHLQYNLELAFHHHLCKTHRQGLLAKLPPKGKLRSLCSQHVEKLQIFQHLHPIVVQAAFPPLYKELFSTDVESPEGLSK
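Drosophila Schneider cells stably carrying a metallothionein-driven Gal4 DBD–ROR gamma fusion and a UAS-Photinus luciferase reporter were exposed to compound for 1 hr, then induced with copper sulfate (700 uM final) for 20 hr at ambient temperature before luminescence reading.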
VP16 counter: VP16 counterscreen qHTS for inhibitors of ROR gamma transcriptional activity | AID 2546, 2010 | Potency, µM (highest dose often 53.6 µM), inactives show top-dose activity, negative = inhibition, actives largely listed as inhibitors | 310,000 compounds, 3.5% hits | Drosophila S2 Gal4-VP16 UAS-luciferase, luminescence, 20 h;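 further: Gal4-VP16 expression switched on by copper sulfate through the metallothionein promoter; nearly all actives have a fitted effect of over 50% in size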
TDP1 cell CPT: qHTS for Inhibitors of human tyrosyl-DNA phosphodiesterase 1 (TDP1): qHTS in cells in presence of CPT; Potency, µM (titrated, usually from 46.2 µM), without a hit: at the top dose activity change, negative = growth inhibition, hits mostly inhibitors; chicken DT40 Tdp1-/-;hTDP1 cells + 20 nM CPT, ATP luminescence, 48 h; 420,000 compounds, 12% hits; further: nearly all actives have a fitted effect of over 55% in size
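Cell growth measured by CellTiter-Glo luminescence after a minimum 48 h, 37 C compound exposure with 20 nM CPT in Tdp1-knockout DT40 cells stably expressing hTDP1, seeded 400/well; qHTS titration format.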
An asterisk follows results filed as active; ? = inconclusive; nt = no result shown; [ ] = another dose, or the depositor's remark. Only some compounds are listed: those with a hit (about 19% of all), similar ones and a draw of the others. The call rests on the fitted dose curve; in most records, active means well fitted curve in the direction sought with a large enough effect; inconclusive means small, poorly fitted or top-dose-only effect, or another doubt; inactive means no such curve, though single readings can be large; an effect the other way counts as inactive or inconclusive. On the % scale 0 is the no-effect control and ±100 the full control effect; potency means the concentration at half of the fitted maximal effect.

SMILES	DT40 TDP1 no CPT	TDP1 block	RORgamma inh	VP16 counter	TDP1 cell CPT
CC1CCN(C(=O)c2ccc(NC(=O)c3cccs3)cc2)CC1	-14%	-8%	44%	-3%	-25%
OCCCNc1nc(-c2ccc(Br)cc2)nnc1-c1ccc(Cl)cc1	?	5%	?	-7%	23µM*
CC1(C(=O)NC2CCCCC2)CCC(=O)N1Cc1cccnc1 (configuration not stated)	3%	-1%	-17%	4%	10%
COc1cc(NC(=O)N2CCc3nc(Nc4cc(Cl)cc(Cl)c4)ncc3C2)cc(OC)c1OC	?	nt	nt	nt	23µM*
CC(Nc1nc(-c2cccnc2)nc2ccccc12)c1ccc(F)cc1 (configuration not stated)	18µM*	9%	6%	2%	26µM*
COCCNC(=S)NC12CC3CC(CC(C3)C1)C2	-24%	2%	3.5µM*	4.5µM*	-18%
Cc1ccc(C)c(NC(=O)CSc2ccc3nc(-c4ccccc4)cn3n2)c1	?	3%	nt	nt	?
COc1ccc(C(=O)NCCNc2nc3c(C)cccc3cc2C#N)cc1	21µM*	nt	nt	nt	?
CC1CN(C)C(C)CC1OC(=O)C(c1ccccc1)c1ccccc1 (configuration not stated)	23µM*	nt	nt	nt	?
COc1ccc(NC(=O)COC(=O)c2ccc(N3CCCC3=O)cc2)cc1	14%	-4%[56.1 µM]	nt	nt	4%
COc1ccccc1C(CNc1nc(C(F)(F)F)nc2ccccc12)N(C)C (configuration not stated)	21µM*	5%	27%	-12%	?
CCN(CCn1cccn1)Cc1c(C(=O)N2C[C@@H](C)O[C@@H](C)C2)nc2ccc(Cl)cn12	-21%	5%	-3%	-17%	2%
O=C(NCc1ccco1)c1cnn2c(C(F)F)cc(-c3ccccc3)nc12	-26%	2%	-19%	5%	-29%
CC(C)(C)C(=O)/C=c1\s/c(=C\c2ccc(-c3ccc([N+](=O)[O-])cc3)o2)c(=O)n1CC(=O)NC(N)=O	23µM*	5%	22%	-10%	?
Cc1ccccc1NC(=O)c1sc2nc(N3CCOCC3)c3c(c2c1N)CCCC3	7.3µM*	1%	17%	-11%	?
COc1ncc2nc(-c3cn(C)c4ccccc34)c(=O)n(C[C@H]3CCCO3)c2n1	14%	nt	-11%	-3%	3%
Cc1c(-c2ccc(Cl)cc2)c(=O)oc2c(CN3CCOCC3)c(O)ccc12	21µM*	-8%	nt	nt	?
COC(=O)c1c(-c2ccc(Cl)cc2)noc1N1CCN(c2ccc(OC)cc2)CC1	26µM*	0%	nt	nt	23µM*
CC(C)c1onc(C(=O)Nc2cccc(O)c2)c1[N+](=O)[O-]	-6%	0%	0%	-2%	-20%
Cn1c(=O)n(C)c2cc(NS(=O)(=O)c3ccc(Cl)s3)ccc21	?	0%	-37%	-6%	-22%
O=C(NCc1ccccc1)c1onc(CSc2ccccc2)c1C(=O)NCc1ccccc1	?	nt	nt	nt	16µM*
Cc1ccc(OCC(=O)N2CCN(C(=O)c3ccc([N+](=O)[O-])cc3)CC2)cc1	-18%	6%	?	?	-8%
O=C(Nc1ccc(C(F)(F)F)cc1[N+](=O)[O-])O[C@H]1[C@H](Cc2ccccc2)NS(=O)(=O)[C@H]2C[C@@H]3C=C[C@]12O3	16µM*	3%	nt	nt	21µM*
CCOc1ccc(C(c2c(O)cc(C)n(CCOC)c2=O)N2CCN(c3ccc(F)cc3)CC2)cc1 (configuration not stated)	?	0%	nt	nt	-21%
COc1ccc(-c2ccc(C(=O)Nc3cc(OC)c(OC)c(OC)c3)c3occc23)c(C)c1	23µM*	nt	nt	nt	6.5µM*
SMILES	DT40 TDP1 no CPT	TDP1 block	RORgamma inh	VP16 counter	TDP1 cell CPT
Cc1cccc(CNC(=O)C2CCCN(c3nn4c(=O)cc(C)nc4s3)C2)c1 (configuration not stated)	3%	nt	-38%	6%	3%
CN(C)CCC(O)c1ccccc1 (configuration not stated)	7%	0%	-14%	-1%	14%
Cc1cc(=O)c2ccc(Cl)cc2[nH]1	-21%	4%[234 µM]	-8%[96.6 µM]	-7%[96.6 µM]	-9%
Cc1ccc(Oc2nn[nH]n2)cc1	-30%	-3%	-5%	-3%	-9%
O=C(COc1ccc(/C=N/NC(=O)c2cc3ccccc3o2)cc1Br)Nc1ccccc1	18µM*	8%	3.2µM*	2.2µM*	18µM*
CN(CCC#N)C(=O)COC(=O)c1c2c(nc3ccccc13)/C(=C\c1ccco1)CC2	13µM*	nt	nt	nt	21µM*
COc1ccccc1N(C)S(=O)(=O)c1ccc(Cl)c(C(=O)OCc2c(C)noc2C)c1	23µM*	-3%	-16%	-9%[10 µM]	?
COc1ccccc1C(CNc1ccc(S(=O)(=O)N2CCCC2)cc1[N+](=O)[O-])N(C)C (configuration not stated)	?	8%[56.1 µM]	4%	5%	13µM*
O=C(O)CC(NC(=O)Nc1ccccc1)c1ccc(OC2CCCC2)cc1 (configuration not stated)	23%	7%	-4%	-5%	11%
C[n+]1c(/C=C/c2ccc(O)cc2)ccc2ccccc21	18µM*	nt	6%	-4%	?
CCCCOc1ccc(C(=O)OC2CC(C)N(C)CC2C)cc1 (configuration not stated)	16µM*	2%	1%	1%	?
O=C(Nc1nc(-c2ccccc2Cl)cs1)c1cccnc1	?	-4%	18%	5%	?
COc1ccc(S(=O)(=O)c2cc(NS(=O)(=O)c3ccc(Cl)cc3)c(C)c(C)c2O)cc1	16µM*	1%	nt	nt	-19%
CN(C)S(=O)(=O)c1cccc(N=C2NN=C(c3ccccc3)CS2)c1	7.3µM*	8%	?	16µM*	18µM*
CCOC(=O)N1CCN(Cc2nc3cc(NC(=O)c4cccs4)ccc3n2C)CC1	-28%	1%	24%	5%	?
CC(C)CNC(=O)CSc1nnc(CN2CCCCCC2=O)n1-c1ccccn1	9%	2%	-20%	-8%	-1%
COc1ccccc1N1CCN(C(=O)COc2ccc(Cl)cc2)CC1	-29%	5%	12%	-1%	?
Cc1ccc(NC(=O)CCS(=O)(=O)c2cccc3nonc23)c(C)c1	-2%	-1%	nt	nt	-11%
